Experimental data: PubChem BioAssay (Tox21)
Records with an inconclusive call do not appear. Entries that show only a call come without a potency. Active and inactive are the calls of the source. Calls come from the whole dose curve; as a rule, active = well fitted cell-killing curve with a large enough effect in the repeat runs; inconclusive = weak or mixed curves, or effect the other way; inactive = flat fitted curve, though single readings scatter.

assay: cAMP Responsive Elements (CRE) small molecule antagonists, cell-based qHTS assay: qHTS cell viability counter screen (AID 2060913); conditions: CRE-bla HEK293T viability, CellTiter-Glo luminescence, 5 h; series mostly up to 92.4 µM; note: nearly all actives have a fitted effect of over 40% in size
Procedure, shortened: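 HEK293T CRE-bla, 2,000 cells/well, 18 h preincubation; cpd in DMSO + NKH477 0.25 uM final, 3 h 37 C/5% CO2; LiveBLAzer 2 h RT, then CellTiter-Glo 30 min RT, luminescence.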

| Structure (SMILES) | Potency |
| --- | --- |
| O=C1Nc2cc(Cl)ccc2Oc2ccccc21 | inactive |
| FC(F)(F)c1cccc(Cl)c1 | inactive |
| CCN(Cc1cccc(S(=O)(=O)O)c1)c1ccc(C(=C2C=CC(=[N+](CC)Cc3cccc(S(=O)(=O)[O-])c3)C=C2)c2ccccc2)cc1 | inactive |
| CC(=O)Nc1ccc(C)cc1 | inactive |
| Cc1cc(Cc2ccc(N)c(C)c2)ccc1N | inactive |
| C[C@H](CCC(=O)O)[C@H]1CC[C@H]2[C@@H]3CC[C@@H]4C[C@H](O)CC[C@]4(C)[C@H]3CC[C@]12C | inactive |
| C=C(C)C(=O)OCCC[Si](Cl)(Cl)Cl | inactive |
| CCCCCCCCC(CCCCCC)C(=O)O (centres undefined) | inactive |
| CC(C)(C)NCC(O)c1ccc(O)c(CO)c1 (centres undefined) | inactive |
| CCCCCC(=O)OCCc1ccccc1 | inactive |
| Cc1cccc(C)c1NC(=O)c1ccc(N)cc1 | inactive |
| COc1ccc2c(c1)c(CC(=O)OC/C=C(\C)CC/C=C(\C)CCC=C(C)C)c(C)n2C(=O)c1ccc(Cl)cc1 | inactive |
| C/C(C=O)=C\c1ccccc1 | inactive |
| CC(C)(C#N)c1cc(Cn2cncn2)cc(C(C)(C)C#N)c1 | inactive |
| CC(N)CN (centres undefined) | inactive |
| C=CC(=O)O | inactive |
| C/C=C(/C(=C/C)c1ccc(O)cc1)c1ccc(O)cc1 | inactive |
| OC1OCCOC1O (centres undefined) | inactive |
| CC(C)CCCC(C)CC=O (centres undefined) | inactive |
| O=C(O)c1ccco1 | inactive |
| COc1cc2ncnc(Nc3ccc(F)c(Cl)c3)c2cc1OCCCN1CCOCC1 | inactive |
| Cc1ccc2c(c1)OCC(=O)CO2 | inactive |
| CC1COc2ccccc2N1 (centres undefined) | inactive |
| CNC(=O)CN(CCN(CCN(CC(=O)[O-])CC(=O)NC)CC(=O)[O-])CC(=O)[O-].O.[Gd+3] | inactive |
